Data as given in PubChem BioAssay AID720580 (National Center for Advancing Translational Sciences (NCATS), 2013).
Hit rate of the full screen: of about 330,000 compounds, about 1,500 (0.45%) were called active. Not shown: some 6% with an inconclusive outcome. Calls follow the shape of the full dose curve; tested in A549 cells. The entries come from a sample that favours actives as a whole. A call without a number means that no potency is given here.

Assay: qHTS for Stage-Specific Inhibitors of Vaccinia Orthopoxvirus: Venus Reporter Primary qHTS; also: nearly all actives have a fitted effect of over 30% in size
Details: Vaccinia virus Venus reporter expression, fluorescence; series mostly up to 36.5 µM
Potency is read from the fitted curve at half-maximal effect.

Structure (SMILES)	Potency
Cc1c(CCO)sc[n+]1CC(=O)c1ccc2ccccc2c1	inactive
CN(Cc1ccccc1)c1ccc(/C=C/c2ccnc3ccccc23)cc1	inactive
CCCC[C@@H]1CN=C(N)N1CCCC	inactive
CCC(C(=O)NC(C)(C)C)n1c(-c2ccccc2)nc2ccccc21 (stereo not given)	inactive
CSc1ncc(Sc2ccccc2)c(C(=O)O)n1	inactive
Fc1ccc2[nH]c3c(N4CCN(Cc5ccc6c(c5)OCO6)CC4)ncnc3c2c1	6.31 µM (active)
C#CCOCCOCCOCCNc1nc(N2CCN(C(=O)CCCCCCCCCCNC(=O)[C@H](CCCCN)n3cc(C)nn3)CC2)nc(N2CCN(C(=O)CCCCCCCCCCNC(=O)[C@H](CO)n3cc(CCCSC)nn3)CC2)n1	7.94 µM (active)
CCCCc1c(-c2ccc(Cl)cc2)ncn1CCc1ccccc1OC	inactive
CN(C)Cc1cn(-c2ccccc2)nc1-c1ccccc1	inactive
CC(C)Oc1c(Br)cc(Br)cc1/C=N/NC(N)=S	5.01 µM (active)
O=[N+]([O-])c1ccc(F)cc1Oc1nc(-c2cccnc2)nc2ccccc12	5.01 µM (active)
Cc1ccc(-c2nc3c(C)cc(Br)cn3c2Cc2ccccc2)cc1	inactive
CC(C)(C)NCC(O)COc1cccc2[nH]c(=O)[nH]c12 (stereo not given)	inactive
Cc1ccccc1-c1ccc(Nc2ccc(C(=O)N3CCOCC3)cc2)nn1	inactive
CCCC[C@@H]1CN=C(N)N1CCc1cccc(F)c1	inactive
C/C(=N\NC(=O)c1ccccc1F)c1ccccn1	inactive
CC(CCC(=O)O)C1CCC2C3C(O)C[C@@H]4CC(O)CC[C@@]4(C)C3CC[C@@]12C (stereo not given in full)	inactive
COC(=O)[C@@]12C[C@@H](CC(=O)NCc3cccc(C(F)(F)F)c3)C(=O)N(Cc3ccco3)C1=CCC(C)(C)C2	inactive
COc1ccc(-c2c(C)cc3oc(=O)cc(-c4ccccc4)c3c2C)cc1F	inactive
CCOP(=O)(OCC)C(Cc1ccccc1)N=C(c1ccccc1)c1ccccc1 (stereo not given)	inactive
CCCCCc1c(-c2ccc(OC)c(OC)c2)ncn1CCc1ccccc1OC	inactive
Cc1ccc(C)c(S(=O)(=O)n2nc(C)c(S(=O)(=O)N3CCC(C)CC3)c2C)c1	inactive
COc1ccc(OCC(O)CNCCNc2nccc(C(F)(F)F)n2)cc1 (stereo not given)	inactive
COc1cccc(NC(=O)C2(C)CCN2Cc2ccccc2Cl)c1 (stereo not given)	inactive
COc1c(O)ccc2c1CN1CCc3cc4c(cc3C1C2)OCO4 (stereo not given)	11.2 µM (active)
